# Results filed as inconclusive are left out. The source made the active and inactive calls. How the source made its calls: active means hit-call score of the fitted dose curve at least 0.9, where 1 is the maximum; inconclusive means response in the unintended direction; inactive means score below 0.9.
# Key:
# [1] = target: human Esterase Plasma (ES), BCHE (gene 590) (UniProt P06276); experiment: NVS_ENZ_hES: NovaScreen (NVS) Enzymatic Assay for human Esterase Plasma (ES) (AID 2283157)
# Summary of the method: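 Screening ran at 25 uM in duplicate, followed by singleton concentration series reaching 50 uM for actives. Human plasma protein, colorimetric detection, 0.25 h exposure, DMSO negative control.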
# [2] = target: human Fibroblast Growth Factor Receptor 1 (FGFR1), FGFR1 (gene 2260) (UniProt P11362); experiment: NVS_ENZ_hFGFR1: NovaScreen (NVS) Enzymatic Assay for human Fibroblast Growth Factor Receptor 1 (FGFR1) (AID 2283159)
# Summary of the method: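 Cell-free recombinant kinase with fluorescent substrate, product separated by electrophoretic mobility shift; read 1 hour after dosing, loss of signal relative to DMSO. Initial screen in duplicate at 25 uM, actives followed in concentration series.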
# [3] = target: human Matrix Metalloproteinase-3 (MMP3), MMP3 (gene 4314) (UniProt P08254); experiment: NVS_ENZ_hMMP3: NovaScreen (NVS) Enzymatic Assay for human Matrix Metalloproteinase-3 (MMP3) (AID 2283185)
# Summary of the method: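 Fluorescent substrate turnover by recombinant MMP3 read after 1 h, signal loss scored against DMSO. Compounds first run in duplicate at 25 uM single dose, then actives confirmed by concentration series.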
# [4] = target: human IkappaB Kinase alpha (IKKa), CHUK (gene 1147) (UniProt O15111); experiment: NVS_ENZ_hIKKa: NovaScreen (NVS) Enzymatic Assay for human IkappaB Kinase alpha (IKKa) (AID 2283167)
# Summary of the method: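 Compounds first run in duplicate at 25 uM, those meeting threshold (e.g. 30% inhibition) retested to maximum 50 uM. Enzyme activity of recombinant IKKa measured by fluorescence with electrophoretic mobility shift separation, 1 hour post-dosing, DMSO baseline.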
# [5] = target: human Ephrin type-A Receptor 2 (EphA2), EPHA2 (gene 1969) (UniProt P29317); experiment: NVS_ENZ_hEphA2: NovaScreen (NVS) Enzymatic Assay for human Ephrin type-A Receptor 2 (EphA2) (AID 2283155)
# Summary of the method: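 Enzyme activity of recombinant EphA2 read by fluorescence after mobility-shift separation, 1 h after dosing. Chemicals first tested at 25 uM (duplicate); those passing threshold run as concentration series, top 50 uM, single replicate, relative to DMSO.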
# [6] = target: human Ephrin type-A Receptor 1 (EphA1), EPHA1 (gene 2041) (UniProt P21709); experiment: NVS_ENZ_hEphA1: NovaScreen (NVS) Enzymatic Assay for human Ephrin type-A Receptor 1 (EphA1) (AID 2283158);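 further: activity is signal loss versus DMSO meaning EphA1 kinase inhibition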
# Summary of the method: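 Cell-free kinase activity with recombinant protein, 1 hour after dosing; product separated by electrophoretic mobility shift, fluorescence read. Primary screen at 25 uM in duplicate; hits run as concentration-response up to 50 uM, relative to DMSO.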
# [7] = target: Glycogen synthase kinase-3 beta (Homo sapiens) (UniProt P49841); experiment: NVS_ENZ_hGSK3b: NovaScreen (NVS) Enzymatic Assay for human Glycogen Synthase Kinase-3 beta (GSK3b) (AID 2283165)
# Summary of the method: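 Recombinant enzyme with specific fluorescent substrate, 1 h, product separated by electrophoretic mobility shift. Primary duplicate screen at 25 uM; actives (e.g. 30% inhibition) followed in singleton concentration-response to 50 uM. Signal loss fitted versus DMSO.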
# [8] = target: human Insulin Receptor (InsR), INSR (gene 3643) (UniProt P06213); experiment: NVS_ENZ_hInsR: NovaScreen (NVS) Enzymatic Assay for human Insulin Receptor (InsR) (AID 2283168)
# Summary of the method: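 Cell-free enzyme assay read 1 h post-dose by fluorescence after substrate/product mobility-shift separation. Duplicate 25 uM primary screen, then singleton concentration-response up to 50 uM for compounds passing threshold; loss of signal vs DMSO.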
# [9] = target: human Matrix Metalloproteinase-7 (MMP7), MMP7 (gene 4316) (UniProt P09237); experiment: NVS_ENZ_hMMP7: NovaScreen (NVS) Enzymatic Assay for human Matrix Metalloproteinase-7 (MMP7) (AID 2283183)
# Summary of the method: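 Compounds first tested at 25 uM in duplicate, then at up to 50 uM in concentration series if active. Protease activity measured by fluorescence intensity 1 h after dosing, with fitting relative to DMSO.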
# [10] = target: Protein deacetylase HDAC6 (Homo sapiens) (UniProt Q9UBN7); experiment: NVS_ENZ_hHDAC6: NovaScreen (NVS) Enzymatic Assay for human Histone Deacetylase 6 (HDAC6) (AID 2283164)
# Summary of the method: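 Concentration-response runs up to 50 uM followed a duplicate 25 uM single-point screen. Deacetylase activity of recombinant human HDAC6 read by fluorescence after 1 h, with mobility-shift separation of substrate and product; DMSO as baseline.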
# [11] = target: human MAP Kinase-Activated Protein Kinase 2 (MAPKAPK2), MAPKAPK2 (gene 9261) (UniProt P49137); experiment: NVS_ENZ_hMAPKAPK2: NovaScreen (NVS) Enzymatic Assay for human MAP Kinase-Activated Protein Kinase 2 (MAPKAPK2) (AID 2283178)
# Summary of the method: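 Chemicals screened in duplicate at 25 uM, then to 50 uM top concentration in concentration-response, against recombinant human MAPKAPK2; substrate conversion read 1 hr post-dosing by fluorescence after electrophoretic mobility-shift separation, loss-of-signal relative to DMSO.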
# [12] = target: Mitogen-activated protein kinase 3 (Homo sapiens) (UniProt P27361); experiment: NVS_ENZ_hMAPK3: NovaScreen (NVS) Enzymatic Assay for human Mitogen-Activated Protein Kinase 3 (MAPK 3) (AID 2283177)
# Summary of the method: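 Chemicals were first tested in duplicate at 25 uM, with hits re-run as concentration series (max 50 uM). Recombinant enzyme activity, measured 1 h post-dose in a cell-free format, was read by fluorescence/mobility shift relative to DMSO.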
# [13] = target: human Matrix Metalloproteinase-2 (MMP2), MMP2 (gene 4313) (UniProt P08253); experiment: NVS_ENZ_hMMP2: NovaScreen (NVS) Enzymatic Assay for human Matrix Metalloproteinase-2 (MMP2) (AID 2283184)
# Summary of the method: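 Compounds first screened in duplicate at a single 25 uM, with actives followed up in concentration series. Recombinant human MMP2 cleaves a fluorogenic substrate; fluorescence taken at 1 h, inhibition fitted relative to DMSO.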
# [14] = target: human FYN Proto-Oncogene, Src family Tyrosine Kinase (Fyn), FYN (gene 2534) (UniProt P06241); experiment: NVS_ENZ_hFyn: NovaScreen (NVS) Enzymatic Assay for human FYN Proto-Oncogene, Src family Tyrosine Kinase (Fyn) (AID 2283161)
# Summary of the method: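 Cell-free kinase activity read by fluorescence after mobility-shift separation of substrate and product, 1 h post-dose. Initial single concentration 25 uM in duplicate, then concentration-response follow-up; DMSO baseline.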
# [15] = target: Collagenase 3 (Homo sapiens) (UniProt P45452); experiment: NVS_ENZ_hMMP13: NovaScreen (NVS) Enzymatic Assay for human Matrix Metalloproteinase-13 (MMP13) (AID 2283182)
# Summary of the method: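 Recombinant MMP13 cleaving fluorescent substrate, cell-free, measured 1 h after dosing. Primary duplicate screen at 25 uM; actives tested in concentration-response up to 50 uM; loss of signal relative to DMSO.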
# [16] = target: human MET Proto-Oncogene, Receptor Tyrosine Kinase (MET), MET (gene 4233) (UniProt P08581); experiment: NVS_ENZ_hMet: NovaScreen (NVS) Enzymatic Assay for human MET Proto-Oncogene, Receptor Tyrosine Kinase (MET) (AID 2283180)
# Summary of the method: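 Hits from a 25 uM duplicate screen were retested in concentration series up to 50 uM. Enzyme activity was measured by fluorescence after electrophoretic separation of product from substrate, 1 h after compound addition, relative to DMSO.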
# Sequence of human Esterase Plasma (ES), BCHE (gene 590) (P06276 whole entry, looked up): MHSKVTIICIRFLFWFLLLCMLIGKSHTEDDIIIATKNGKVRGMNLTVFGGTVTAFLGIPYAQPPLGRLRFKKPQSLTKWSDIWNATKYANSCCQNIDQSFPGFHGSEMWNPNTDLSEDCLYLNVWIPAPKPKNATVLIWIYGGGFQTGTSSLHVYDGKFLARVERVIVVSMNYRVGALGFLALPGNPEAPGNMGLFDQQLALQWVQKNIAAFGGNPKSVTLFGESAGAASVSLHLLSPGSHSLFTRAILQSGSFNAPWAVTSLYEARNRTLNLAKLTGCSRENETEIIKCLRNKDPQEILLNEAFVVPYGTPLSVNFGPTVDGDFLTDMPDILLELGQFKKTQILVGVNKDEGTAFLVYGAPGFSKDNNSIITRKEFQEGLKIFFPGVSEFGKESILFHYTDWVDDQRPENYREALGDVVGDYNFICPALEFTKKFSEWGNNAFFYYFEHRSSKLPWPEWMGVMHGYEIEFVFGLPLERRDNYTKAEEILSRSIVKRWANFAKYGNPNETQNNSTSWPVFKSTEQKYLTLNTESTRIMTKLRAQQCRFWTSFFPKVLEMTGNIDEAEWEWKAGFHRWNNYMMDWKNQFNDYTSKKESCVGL
# Sequence of human Matrix Metalloproteinase-7 (MMP7), MMP7 (gene 4316) (P09237 whole entry, looked up): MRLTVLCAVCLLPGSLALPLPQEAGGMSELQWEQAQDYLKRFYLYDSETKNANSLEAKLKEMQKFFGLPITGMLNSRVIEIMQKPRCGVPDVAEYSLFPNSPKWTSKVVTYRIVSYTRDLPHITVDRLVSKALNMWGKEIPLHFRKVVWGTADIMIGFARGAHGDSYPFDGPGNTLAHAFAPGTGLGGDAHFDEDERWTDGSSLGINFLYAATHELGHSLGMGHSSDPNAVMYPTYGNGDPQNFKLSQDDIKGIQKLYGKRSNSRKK
# Sequence of human IkappaB Kinase alpha (IKKa), CHUK (gene 1147) (O15111 whole entry, looked up): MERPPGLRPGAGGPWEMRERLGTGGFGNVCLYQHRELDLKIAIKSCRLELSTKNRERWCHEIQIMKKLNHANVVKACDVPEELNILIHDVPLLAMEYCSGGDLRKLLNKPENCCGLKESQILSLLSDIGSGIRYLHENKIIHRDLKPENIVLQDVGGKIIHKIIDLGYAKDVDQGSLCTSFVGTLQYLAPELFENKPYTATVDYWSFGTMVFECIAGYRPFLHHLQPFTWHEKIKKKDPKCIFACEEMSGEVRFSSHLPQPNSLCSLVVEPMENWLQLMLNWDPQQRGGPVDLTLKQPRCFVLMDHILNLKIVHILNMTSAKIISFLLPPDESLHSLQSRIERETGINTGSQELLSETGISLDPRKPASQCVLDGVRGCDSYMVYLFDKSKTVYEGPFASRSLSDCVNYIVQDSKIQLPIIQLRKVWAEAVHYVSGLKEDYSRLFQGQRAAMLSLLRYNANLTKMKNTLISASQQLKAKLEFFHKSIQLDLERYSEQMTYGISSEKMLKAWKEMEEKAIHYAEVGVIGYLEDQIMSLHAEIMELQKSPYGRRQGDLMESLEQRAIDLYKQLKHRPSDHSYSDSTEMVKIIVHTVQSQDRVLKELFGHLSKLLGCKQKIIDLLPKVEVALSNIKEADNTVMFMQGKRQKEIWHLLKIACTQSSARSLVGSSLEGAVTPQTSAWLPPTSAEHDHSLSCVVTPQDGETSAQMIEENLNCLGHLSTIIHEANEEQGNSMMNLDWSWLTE
# Sequence of Mitogen-activated protein kinase 3 (Homo sapiens) (P27361 whole entry, looked up): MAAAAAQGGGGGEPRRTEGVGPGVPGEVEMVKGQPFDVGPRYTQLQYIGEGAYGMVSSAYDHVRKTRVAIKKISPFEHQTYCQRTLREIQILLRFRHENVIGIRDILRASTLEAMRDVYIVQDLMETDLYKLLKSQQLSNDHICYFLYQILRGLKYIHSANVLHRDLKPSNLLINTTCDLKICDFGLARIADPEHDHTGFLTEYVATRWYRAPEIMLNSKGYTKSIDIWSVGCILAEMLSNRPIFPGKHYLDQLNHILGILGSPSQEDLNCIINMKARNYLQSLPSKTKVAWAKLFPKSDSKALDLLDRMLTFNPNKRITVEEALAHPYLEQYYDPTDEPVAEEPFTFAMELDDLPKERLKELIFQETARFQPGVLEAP
# Sequence of human Matrix Metalloproteinase-3 (MMP3), MMP3 (gene 4314) (P08254 whole entry, looked up): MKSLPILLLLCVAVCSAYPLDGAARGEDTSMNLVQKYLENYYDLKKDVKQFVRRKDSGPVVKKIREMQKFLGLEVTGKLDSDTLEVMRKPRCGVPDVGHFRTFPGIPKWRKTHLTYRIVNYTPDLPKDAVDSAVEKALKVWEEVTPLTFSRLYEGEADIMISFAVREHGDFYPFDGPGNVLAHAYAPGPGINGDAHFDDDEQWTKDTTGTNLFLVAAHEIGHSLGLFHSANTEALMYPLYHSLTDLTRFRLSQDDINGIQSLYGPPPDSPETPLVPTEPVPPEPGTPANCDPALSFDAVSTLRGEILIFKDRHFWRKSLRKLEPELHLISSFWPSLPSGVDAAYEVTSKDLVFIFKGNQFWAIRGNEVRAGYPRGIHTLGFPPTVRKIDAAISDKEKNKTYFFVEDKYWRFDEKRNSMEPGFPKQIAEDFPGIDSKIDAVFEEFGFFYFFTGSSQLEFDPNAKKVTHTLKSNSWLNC
# Sequence of human MAP Kinase-Activated Protein Kinase 2 (MAPKAPK2), MAPKAPK2 (gene 9261) (P49137 whole entry, looked up): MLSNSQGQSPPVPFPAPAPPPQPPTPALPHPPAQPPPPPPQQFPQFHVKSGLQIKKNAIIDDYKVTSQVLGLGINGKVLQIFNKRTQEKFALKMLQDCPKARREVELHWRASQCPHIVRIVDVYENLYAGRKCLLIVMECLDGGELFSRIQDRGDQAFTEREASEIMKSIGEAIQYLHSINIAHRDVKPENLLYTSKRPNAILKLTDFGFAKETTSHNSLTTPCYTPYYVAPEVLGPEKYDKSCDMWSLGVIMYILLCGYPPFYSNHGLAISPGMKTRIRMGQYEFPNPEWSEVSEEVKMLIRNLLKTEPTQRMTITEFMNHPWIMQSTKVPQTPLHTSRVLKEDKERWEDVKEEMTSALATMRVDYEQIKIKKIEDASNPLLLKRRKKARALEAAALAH
# Sequence of Glycogen synthase kinase-3 beta (Homo sapiens) (P49841 whole entry, looked up): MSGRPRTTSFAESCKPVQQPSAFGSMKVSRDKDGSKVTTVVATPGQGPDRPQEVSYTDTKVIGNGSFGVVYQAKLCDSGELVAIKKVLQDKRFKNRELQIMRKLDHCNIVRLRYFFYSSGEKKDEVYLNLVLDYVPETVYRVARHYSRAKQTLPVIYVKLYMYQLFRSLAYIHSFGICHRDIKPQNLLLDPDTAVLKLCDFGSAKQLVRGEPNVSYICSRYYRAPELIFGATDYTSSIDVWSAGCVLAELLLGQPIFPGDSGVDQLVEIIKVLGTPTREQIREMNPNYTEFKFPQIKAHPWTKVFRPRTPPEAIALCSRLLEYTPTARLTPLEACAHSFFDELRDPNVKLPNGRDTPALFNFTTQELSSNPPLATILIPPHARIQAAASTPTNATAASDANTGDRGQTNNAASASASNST
# Sequence of human Matrix Metalloproteinase-2 (MMP2), MMP2 (gene 4313) (P08253 whole entry, looked up): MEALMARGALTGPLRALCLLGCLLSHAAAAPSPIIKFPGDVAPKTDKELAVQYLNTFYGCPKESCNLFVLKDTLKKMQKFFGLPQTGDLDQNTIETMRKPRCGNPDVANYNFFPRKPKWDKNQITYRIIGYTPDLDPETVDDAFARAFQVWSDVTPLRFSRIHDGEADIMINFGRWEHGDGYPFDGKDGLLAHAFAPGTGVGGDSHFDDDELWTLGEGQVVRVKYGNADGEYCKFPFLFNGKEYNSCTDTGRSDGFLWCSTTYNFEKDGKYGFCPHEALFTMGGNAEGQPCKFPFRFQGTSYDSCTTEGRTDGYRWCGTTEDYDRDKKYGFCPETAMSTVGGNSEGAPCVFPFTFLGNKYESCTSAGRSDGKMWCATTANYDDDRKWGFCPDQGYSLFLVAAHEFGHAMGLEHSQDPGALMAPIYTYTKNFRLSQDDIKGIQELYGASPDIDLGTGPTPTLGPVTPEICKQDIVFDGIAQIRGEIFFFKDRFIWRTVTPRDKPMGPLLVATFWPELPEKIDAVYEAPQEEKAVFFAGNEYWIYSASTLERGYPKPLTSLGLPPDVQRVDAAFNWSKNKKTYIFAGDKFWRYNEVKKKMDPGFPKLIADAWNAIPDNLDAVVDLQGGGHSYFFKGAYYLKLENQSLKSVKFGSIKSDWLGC
# Sequence of human FYN Proto-Oncogene, Src family Tyrosine Kinase (Fyn), FYN (gene 2534) (P06241 whole entry, looked up): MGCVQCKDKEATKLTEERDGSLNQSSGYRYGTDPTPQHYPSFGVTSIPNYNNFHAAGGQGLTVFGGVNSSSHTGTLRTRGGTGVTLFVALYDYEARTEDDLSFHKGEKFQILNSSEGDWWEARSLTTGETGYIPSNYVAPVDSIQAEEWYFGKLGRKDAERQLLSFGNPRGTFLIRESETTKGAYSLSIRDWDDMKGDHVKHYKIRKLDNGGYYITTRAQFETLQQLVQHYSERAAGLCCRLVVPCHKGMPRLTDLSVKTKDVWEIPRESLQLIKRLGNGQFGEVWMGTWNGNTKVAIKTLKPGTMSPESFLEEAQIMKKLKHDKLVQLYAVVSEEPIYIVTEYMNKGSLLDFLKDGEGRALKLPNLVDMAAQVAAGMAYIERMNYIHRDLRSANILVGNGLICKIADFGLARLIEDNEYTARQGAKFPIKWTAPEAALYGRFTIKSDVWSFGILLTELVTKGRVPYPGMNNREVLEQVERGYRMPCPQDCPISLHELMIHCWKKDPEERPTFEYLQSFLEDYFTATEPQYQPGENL
smiles,measurement,setting,value
CCOP(=S)(Oc1cnc(C(C)(C)C)nc1)OC(C)C (stereo not given),AC50,[1],25 µM (active)
CCOC(=O)COc1cc(-c2nn(C)c(OC(F)F)c2Cl)c(F)cc1Cl,outcome,[2],inactive
CNC(=O)ON=C(SC)C(=O)N(C)C,AC50,[1],20.2 µM (active)
C#CC(C)(C)NC(=O)c1cc(Cl)cc(Cl)c1,outcome,[3],inactive
COc1cccc(C(=O)NN(C(=O)c2cc(C)cc(C)c2)C(C)(C)C)c1C,outcome,[4],inactive
O=C(O)c1cc(Oc2ccc(C(F)(F)F)cc2Cl)ccc1[N+](=O)[O-],outcome,[5],inactive
same,outcome,[6],inactive
CCNc1nc(Cl)nc(NC(C)(C)C#N)n1,outcome,[7],inactive
same,outcome,[8],inactive
CCC(=NOC/C=C/Cl)C1=C(O)CC(C2CCOCC2)CC1=O (stereo not given),outcome,[8],inactive
CNC(=O)Oc1cccc2c1OC(C)(C)O2,AC50,[9],6.07 µM (active)
N#CSCSC#N,AC50,[10],3.68 µM (active)
same,outcome,[7],inactive
same,outcome,[11],inactive
same,outcome,[9],inactive
COc1ccc(C(=CC(=O)N2CCOCC2)c2ccc(Cl)cc2)cc1OC,outcome,[12],inactive
Cc1ccn2nc(S(=O)(=O)Nc3c(F)cccc3F)nc2n1,outcome,[12],inactive
same,outcome,[13],inactive
CCOP(=S)(OCC)Oc1ccc([N+](=O)[O-])cc1,AC50,[1],17.5 µM (active)
CCOC(=O)CC(SP(=O)(OC)OC)C(=O)OCC (stereo not given),outcome,[13],inactive
CCC(CC)Nc1c([N+](=O)[O-])cc(C)c(C)c1[N+](=O)[O-],outcome,[4],inactive
COP(=O)(OC)OC(Br)C(Cl)(Cl)Br (stereo not given),AC50,[1],3.82 µM (active)
CC(C)[C@H](C(=O)O[C@H](C#N)c1cccc(Oc2ccccc2)c1)c1ccc(Cl)cc1,outcome,[14],inactive
same,AC50,[15],13 µM (active)
CCOP(=O)(OCC)Oc1cc(C)nc(C(C)C)n1,AC50,[9],11.8 µM (active)
same,outcome,[3],inactive
S=C1NCCN1,outcome,[14],inactive
same,outcome,[4],inactive
same,outcome,[12],inactive
same,outcome,[11],inactive
same,outcome,[16],inactive
same,outcome,[15],inactive
same,outcome,[9],inactive
same,outcome,[3],inactive
COP(=O)(OC)SCn1c(=O)oc2cc(Cl)cnc21,AC50,[1],18.5 µM (active)
